The source of these data is paper PMC10812921, “Transcriptional Coactivator BOB1 (OBF1, OCA-B) Modulates the Specificity of DNA Recognition by the POU-Domain Factors OCT1 and OCT2 in a Monomeric Configuration”.

One assay concerns the target POU1 (OCT1 POU domain) (human, UniProt P14859 260-458). As to the kind of experiment: EMSA-SELEX-seq; no BOB1; 20 mM Tris-HCl pH 7.6, 140 mM NaCl, 10% glycerol, 0.5 mM EDTA, 0.05% Triton X-100, 0.1 mg/mL BSA, 0.1 mg/mL poly(dI-dC), 5 mM DTT, room temperature, 20 min; high values mean tight binding. The following applies: protein: recombinant; dsDNA, one strand shown. Put shortly: (§1)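 With or without 28 ng coactivator protein, 30 ng of tagged POU-domain protein was combined with 300 ng of a PCR-amplified double-stranded random 35-nt library in 20 μL Tris–HCl pH 7.6 binding buffer for 20 min at RT. The protein came from E. coli BL21 and had been purified under denaturing conditions and renatured. Four rounds of cutting complex bands from native 6% PAGE, elution and PCR amplification preceded Illumina sequencing. The binding preference figure is the percentage of sequenced 8-mers matching a motif pattern.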

A further assay concerns the target T1, POU2 (OCT2 POU domain) (human, UniProt P09086 175-386).
T1 sequence: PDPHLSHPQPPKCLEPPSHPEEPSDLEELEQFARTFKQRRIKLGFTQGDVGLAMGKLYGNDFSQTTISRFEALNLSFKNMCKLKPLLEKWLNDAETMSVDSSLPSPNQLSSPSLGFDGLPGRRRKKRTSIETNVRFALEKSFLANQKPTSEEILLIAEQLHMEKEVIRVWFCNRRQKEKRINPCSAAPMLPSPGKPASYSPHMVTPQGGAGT
The assay is described as above. Particulars: protein: recombinant; dsDNA, one strand shown. Put shortly:
as §1

The target of assay [1] is POU1 (OCT1 POU domain);BOB1 (OBF1, OCA-B) (human;human, UniProt P14859;Q16633 260-458;1-256, |). As to the kind of experiment: EMSA-SELEX-seq; with BOB1 (ternary complex band); 20 mM Tris-HCl pH 7.6, 140 mM NaCl, 10% glycerol, 0.5 mM EDTA, 0.05% Triton X-100, 0.1 mg/mL BSA, 0.1 mg/mL poly(dI-dC), 5 mM DTT, room temperature, 20 min; high values mean tight binding. Particulars: protein: recombinant;recombinant; copies: 1;1; dsDNA, one strand shown. Summed up: as §1
A general note: A gel shift assay detects complexes by their altered migration in electrophoresis.

Assay [2] addresses T2, POU2 (OCT2 POU domain);BOB1 (OBF1, OCA-B) (human;human, UniProt P09086;Q16633 175-386;1-256, |).
T2 sequence 1: T1 sequence
T2 sequence 2: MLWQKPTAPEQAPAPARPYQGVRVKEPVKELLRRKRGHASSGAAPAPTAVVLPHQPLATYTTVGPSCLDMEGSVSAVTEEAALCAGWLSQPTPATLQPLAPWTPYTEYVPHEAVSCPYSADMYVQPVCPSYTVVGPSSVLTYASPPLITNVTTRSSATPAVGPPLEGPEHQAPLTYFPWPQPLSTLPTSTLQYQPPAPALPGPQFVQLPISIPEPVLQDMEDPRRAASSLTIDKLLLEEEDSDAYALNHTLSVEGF
The assay is described as above. Particulars: protein: recombinant;recombinant; copies: 1;1; dsDNA, one strand shown. Summed up: as §1

POU1 (OCT1 POU domain), sequence (P14859 260-458): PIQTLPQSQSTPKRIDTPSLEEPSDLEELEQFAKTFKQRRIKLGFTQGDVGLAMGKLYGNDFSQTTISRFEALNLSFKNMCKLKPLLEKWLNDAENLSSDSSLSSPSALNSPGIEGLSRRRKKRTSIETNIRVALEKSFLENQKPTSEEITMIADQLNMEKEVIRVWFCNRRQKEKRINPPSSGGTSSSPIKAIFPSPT

For AGCATAAT, the binding signal in the assay with POU1 (OCT1 POU domain) is 0.269 % of ANNNNAAN 8-mers; with POU2 (OCT2 POU domain), 0.277 % of ANNNNAAN 8-mers; in assay [1], 0.0757 % of ANNNNAAN 8-mers; in assay [2], 0.106 % of ANNNNAAN 8-mers.
Regarding ACTACAAT, the binding signal with POU1 (OCT1 POU domain) was 0.0309 % of ANNNNAAN 8-mers; in the assay with POU2 (OCT2 POU domain) it was 0.0282 % of ANNNNAAN 8-mers; in assay [1], 0.0285 % of ANNNNAAN 8-mers; in assay [2], 0.0338 % of ANNNNAAN 8-mers.
Taken in the same sequence, the figures for AGGCCAAT were 0.0339 % of ANNNNAAN 8-mers, 0.0443 % of ANNNNAAN 8-mers, 0.0316 % of ANNNNAAN 8-mers and 0.0413 % of ANNNNAAN 8-mers.
In the case of AGCCGAAT, the binding signal in the assay with POU1 (OCT1 POU domain) is 0.0313 % of ANNNNAAN 8-mers; with POU2 (OCT2 POU domain), 0.0368 % of ANNNNAAN 8-mers; in assay [1], 0.0281 % of ANNNNAAN 8-mers; in assay [2] it was 0.033 % of ANNNNAAN 8-mers.
Take AAGGGAAG: the binding signal is 0.05 % of ANNNNAAN 8-mers in the assay with POU1 (OCT1 POU domain), 0.0541 % of ANNNNAAN 8-mers in the assay with POU2 (OCT2 POU domain), 0.0511 % of ANNNNAAN 8-mers in assay [1] and 0.0388 % of ANNNNAAN 8-mers in assay [2].
On the same counts, the results for AACGGAAC are 0.0187 % of ANNNNAAN 8-mers, 0.0201 % of ANNNNAAN 8-mers, 0.025 % of ANNNNAAN 8-mers and 0.0206 % of ANNNNAAN 8-mers.
Turning to AGGAAAAC, the binding signal was 0.0591 % of ANNNNAAN 8-mers with POU1 (OCT1 POU domain), 0.0552 % of ANNNNAAN 8-mers with POU2 (OCT2 POU domain), 0.0839 % of ANNNNAAN 8-mers in assay [1] and 0.0636 % of ANNNNAAN 8-mers in assay [2].
On to ATTTAAAA, for which the binding signal with POU1 (OCT1 POU domain) was 0.303 % of ANNNNAAN 8-mers; with POU2 (OCT2 POU domain), 0.299 % of ANNNNAAN 8-mers; in assay [1], 0.178 % of ANNNNAAN 8-mers; in assay [2], 0.137 % of ANNNNAAN 8-mers.
On the same counts, the results for ACCGAAAT are 0.0404 % of ANNNNAAN 8-mers, 0.0426 % of ANNNNAAN 8-mers, 0.0437 % of ANNNNAAN 8-mers and 0.0479 % of ANNNNAAN 8-mers.
AGGGCAAC: the binding signal with POU1 (OCT1 POU domain) is 0.0214 % of ANNNNAAN 8-mers; in the assay with POU2 (OCT2 POU domain) it was 0.0219 % of ANNNNAAN 8-mers; in assay [1], 0.0172 % of ANNNNAAN 8-mers; in assay [2], 0.0173 % of ANNNNAAN 8-mers.
As for ACCTCAAA, the binding signal in the assay with POU1 (OCT1 POU domain) is 0.0149 % of ANNNNAAN 8-mers; in the assay with POU2 (OCT2 POU domain), 0.0155 % of ANNNNAAN 8-mers; in assay [1], 0.0191 % of ANNNNAAN 8-mers; in assay [2], 0.0256 % of ANNNNAAN 8-mers.
For the sequence ATTATAAC, the binding signal with POU1 (OCT1 POU domain) is 0.0713 % of ANNNNAAN 8-mers; in the assay with POU2 (OCT2 POU domain), 0.113 % of ANNNNAAN 8-mers; in assay [1], 0.0581 % of ANNNNAAN 8-mers; in assay [2], 0.057 % of ANNNNAAN 8-mers.
For the sequence ACGGAAAC, the binding signal with POU1 (OCT1 POU domain) was 0.0198 % of ANNNNAAN 8-mers; in the assay with POU2 (OCT2 POU domain), 0.019 % of ANNNNAAN 8-mers; in assay [1], 0.0289 % of ANNNNAAN 8-mers; in assay [2], 0.0305 % of ANNNNAAN 8-mers.
As for AGGATAAG, the binding signal is 0.0496 % of ANNNNAAN 8-mers with POU1 (OCT1 POU domain), 0.0558 % of ANNNNAAN 8-mers with POU2 (OCT2 POU domain), 0.0523 % of ANNNNAAN 8-mers in assay [1] and 0.0479 % of ANNNNAAN 8-mers in assay [2].
On the same counts, the results for ATCCAAAC are 0.0233 % of ANNNNAAN 8-mers, 0.0178 % of ANNNNAAN 8-mers, 0.0343 % of ANNNNAAN 8-mers and 0.0264 % of ANNNNAAN 8-mers.
